From PubChem BioAssay (NCI) come the findings set out here.

Among the test systems are DU-145 prostate; K-562 leukemia; MALME-3M melanoma; MDA-MB-231 breast; SF-268 CNS; SF-295 CNS; SF-539 CNS; UACC-257 melanoma; M14 melanoma; RXF 393 renal.
Holding throughout (experiment): NCI-60 one-dose screen, 48 h (100 = growth as untreated, 0 = no growth, -100 = all killed)
What all share (conditions): 10 µM unless noted

The structures appear in SMILES notation. About 83,000 compounds went through this panel and 20% of them were active in at least one assay; those are over-represented in the sample as a whole.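 96-well plates, one dose, 48 hours. Percent growth reported; active if below 10.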 Unmarked numbers belong to inactive results. Calls of active or inactive are those of the source.

For the compound `COC1=CC(=O)O[C@@H](/C=C/c2ccc3c(c2)OCO3)C1`, the growth with DU-145 prostate is 141%; in the assay with K-562 leukemia, 93.9%; with MALME-3M melanoma it was 119%; with MDA-MB-231 breast, 107%; with SF-268 CNS, 111%; in the assay with SF-295 CNS it was 122%. The figures for the growth with SF-539 CNS, in the assay on UACC-257 melanoma and with M14 melanoma were 107%, 120% and 109%, respectively.

On to `COC(=O)CC12CC(NC(=O)c3csc([C@@H](C[C@H](C(C)C)N(C)C(=O)[C@@H](NC(=O)[C@H]4CCCCN4C)C(C)C)OC(C)=O)n3)(C1)C2`, for which the growth in the assay on DU-145 prostate is 14%; with K-562 leukemia, 9.94% (active); with MALME-3M melanoma, 51%; in the assay on MDA-MB-231 breast it was 6.67% (active); with SF-268 CNS it was 26.1%; in the assay with SF-295 CNS it was -7.27% (active). Besides, the growth with SF-539 CNS is -12.8% (active); in the assay with M14 melanoma, 7% (active).

As to `O=C(Nc1ccc([As]=[As]c2ccc(NC(=O)c3ccccc3)cc2)cc1)c1ccccc1` (configuration not stated), the growth in the assay on DU-145 prostate is -96% (active); in the assay on K-562 leukemia it was -16.8% (active); in the assay on MALME-3M melanoma it was -80.5% (active); with RXF 393 renal, -97.8% (active); in the assay with SF-268 CNS it was -91.4% (active); in the assay on SF-295 CNS it was -52.7% (active). Further, the growth in the assay with SF-539 CNS is -90.9% (active); in the assay on UACC-257 melanoma it was -87% (active); in the assay on M14 melanoma, -89% (active).

In the case of `Cc1cc(N(CCCl)CCCl)ccc1/C=N\NC(=O)c1ccncc1`, the growth was 82.4% in the assay with DU-145 prostate; 85.2% with K-562 leukemia; 96.4% in the assay with MDA-MB-231 breast; 91.7% with RXF 393 renal; 70.7% in the assay on SF-268 CNS; 56.2% with SF-295 CNS. Also, the growth with SF-539 CNS was 60.3%; in the assay on UACC-257 melanoma, 79.8%; with M14 melanoma, 90.4%.

For the compound `O=C1C=C(N2C3C4CCC(C4)C32)C(=O)C=C1c1ccccc1` (configuration not stated), the growth in the assay with DU-145 prostate is 105%; in the assay with K-562 leukemia, 32.9%; in the assay on MALME-3M melanoma, 55.4%; in the assay with MDA-MB-231 breast, 76.6%; with SF-268 CNS it was 89.6%; in the assay with SF-539 CNS it was 96.5%. Besides, the growth in the assay on UACC-257 melanoma was 73.1%; with M14 melanoma it was 111%.

For `COC(=O)[C@@H](C)C[C@H](Cc1ccccc1)NC(=O)c1csc(CC[C@H](C(C)C)N(C)C(=O)[C@@H](NC(=O)[C@H]2CCCCN2C)C(C)C)n1`, the growth with DU-145 prostate is 10.8%; in the assay on K-562 leukemia, 6.9% (active); with MALME-3M melanoma it was 61.2%; in the assay with MDA-MB-231 breast it was 14.2%; in the assay on SF-268 CNS, 27%; in the assay on SF-295 CNS, -6.82% (active). Also, the growth in the assay with SF-539 CNS was -9.08% (active); with M14 melanoma it was -13.3% (active).

For `CC(C)(N)Cc1ccccc1`, the growth was 115% in the assay on DU-145 prostate; 92.8% in the assay with K-562 leukemia; 112% with MALME-3M melanoma; 119% in the assay on MDA-MB-231 breast; 113% in the assay with SF-268 CNS; 98.1% with SF-295 CNS. The growth was 107% with SF-539 CNS, 101% in the assay on UACC-257 melanoma and 105% in the assay with M14 melanoma.

On to `CC(=O)OC[C@]1(C)C=C2C(=O)[C@](C)(O)C3(CC3)C(C)=C2[C@H]1OC(=O)N(C)CCN(C)C(=O)OC(C)(C)C`, for which the growth in the assay on DU-145 prostate is 3.6% (active); in the assay on MALME-3M melanoma, -44% (active); with MDA-MB-231 breast it was 4.31% (active); with RXF 393 renal, -68.2% (active); in the assay on SF-268 CNS it was 7.08% (active); in the assay on SF-295 CNS, 6.27% (active). The results for the growth in the assay on SF-539 CNS, in the assay with UACC-257 melanoma and in the assay on M14 melanoma were -37.1% (active), 33.7% and -29.4% (active), respectively.

For `O=C([O][Hg][CH2]C1COCC([CH2][Hg][O]C(=O)c2ccccc2)O1)c1ccccc1` (configuration not stated), the growth was 4.71% (active) in the assay with K-562 leukemia; -80.5% (active) in the assay with MALME-3M melanoma; 105% in the assay on MDA-MB-231 breast; 87.5% in the assay on RXF 393 renal; 104% with SF-268 CNS; 96.8% in the assay on SF-295 CNS. In addition, the growth is 113% with SF-539 CNS, -69.4% (active) with UACC-257 melanoma and 71.7% in the assay on M14 melanoma.

In the case of `COc1cc(/C=N/C2=C(C#N)C(c3ccco3)c3c(c4cc(C)ccc4oc3=O)O2)cc(OC)c1OC` (configuration not stated), the growth was 107% in the assay on DU-145 prostate; 97.2% in the assay on MALME-3M melanoma; 95.6% in the assay on MDA-MB-231 breast; 95.2% in the assay on SF-268 CNS; 92.2% with SF-295 CNS; 90.8% with SF-539 CNS. Also, the figures for the growth in the assay with UACC-257 melanoma and with M14 melanoma were 94.2% and 93.4%, respectively.

In the case of `O=NNc1ccccn1`, the growth with DU-145 prostate is 5.33% (active); with K-562 leukemia it was 77.7%; in the assay with MDA-MB-231 breast it was 91.2%; in the assay on RXF 393 renal, 83.8%; in the assay on SF-268 CNS, 91.1%; with SF-295 CNS, 96%. The growth was 94.3% in the assay with SF-539 CNS, 94.9% in the assay with UACC-257 melanoma and 87.3% in the assay on M14 melanoma.

For `N#CC1(C#N)C(c2ccc(N(CCCl)CCCl)cc2)OC23CCCCC2C1(C#N)C(=N)O3` (configuration not stated), the growth was 56.4% in the assay on DU-145 prostate; 96.9% in the assay with MALME-3M melanoma; 95.3% with MDA-MB-231 breast; 73.9% with RXF 393 renal; 69.6% in the assay on SF-268 CNS; 108% with SF-295 CNS. The growth is 85% in the assay on SF-539 CNS, 87.9% in the assay on UACC-257 melanoma and 93.9% with M14 melanoma.

For `COc1ccc(N(CC(=O)NCCC[Te]c2ccccc2)C(=O)CCSC2=C(C)C(=O)c3ccccc3C2=O)cc1`, the growth in the assay with DU-145 prostate is -10.1% (active); in the assay on MALME-3M melanoma it was -11.7% (active); in the assay on MDA-MB-231 breast, -61.6% (active); in the assay on RXF 393 renal, -26.5% (active); with SF-268 CNS, 3.17% (active); in the assay on SF-295 CNS, -50.1% (active). Further, the figures for the growth in the assay with SF-539 CNS, in the assay with UACC-257 melanoma and in the assay on M14 melanoma were -62.6% (active), 0.434% (active) and -38.3% (active), respectively.

In the case of `Cc1cc(N(CCCl)CCCl)ccc1C=Nc1cccnc1`, the growth in the assay with K-562 leukemia is 63.1%; in the assay with MALME-3M melanoma it was 62%; in the assay with MDA-MB-231 breast it was 98.4%; in the assay with RXF 393 renal it was 59.7%; with SF-268 CNS, 80.4%; with SF-295 CNS, 36.7%. Also, the growth was 53.5% with SF-539 CNS, 61.8% with UACC-257 melanoma and 79.5% in the assay with M14 melanoma.
